MPTP block = mitochondrial permeability transition pore inhibitors, primary screen, biochemical, isolated mouse mitochondria, absorbance. Ca2+ swelling absorbance, 30 min. inhibition, % at 10 µM. 360,000 compounds, 1.4% hits. AID 602449, 2012;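 active = inhibition of 50% or more, scaled per plate between neutral and stimulator controls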
HSP90 refold inh = HSP90 inhibitors, primary screen, cell lysate, luminescence; 290,000 compounds, 0.91% hits; Rabbit reticulocyte lysate, luciferase refolding luminescence, 3 h; Heat shock protein HSP 90 (rabbit reticulocyte lysate; luciferase refolding); inhibition, % at 5.6 µM;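 active = inhibition above the screen-wide mean plus 3 SD, computed separately per campaign, cut at about 16% in these data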;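 also: inhibitors lower the luminescence because luciferase stays unfolded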
dFosB act = activators of delta FosB homodimer, primary screen, biochemical, fluorescence polarization, TAMRA-CDK5 oligo, single point. Protein FosB (Mus musculus), P13346. purified delta FosB; percent of positive-control signal above neutral wells. activation, % at 25 µM. 340,000 compounds, 0.99% hits. AID 493131, 2011;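 active = mean activation above about 17%, with every replicate also reaching it, limit read from the data, passing the limit was not always enough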
Target sequence (P13346 whole entry, looked up): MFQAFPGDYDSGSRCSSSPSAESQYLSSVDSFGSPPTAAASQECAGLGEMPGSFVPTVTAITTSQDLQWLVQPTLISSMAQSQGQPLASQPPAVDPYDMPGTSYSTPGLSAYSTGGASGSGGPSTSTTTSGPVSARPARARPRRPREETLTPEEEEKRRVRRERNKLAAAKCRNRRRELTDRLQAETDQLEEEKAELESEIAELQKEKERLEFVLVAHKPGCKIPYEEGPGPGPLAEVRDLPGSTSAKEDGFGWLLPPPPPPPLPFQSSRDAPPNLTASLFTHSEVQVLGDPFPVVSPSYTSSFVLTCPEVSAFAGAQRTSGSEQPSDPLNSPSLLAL
Platelet DG rel = inhibitors of platelet dense granule secretion, primary screen, cell-based, MLPCN, human platelets | human platelet-rich plasma, SFLLRN dense granule ATP release, luminescence | inhibition, %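 (compounds screened at 7.5 µM in platelet-rich plasma)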 | 300,000 compounds, 0.22% hits;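 active = mean replicate score, as percent of positive control, at or above 50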
HSF1 inh = HSF1 inhibitors in luciferase reporter cells, primary screen, cell-based, NIH3T3, luminescence | NIH3T3-HGL HSE-luciferase, MG132-induced, luminescence 8 h; active compounds read low | activity change, negative = inhibition, % at 7.5 µM (by protocol) | 300,000 compounds, 0.77% hits;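 active = more than half of replicate wells show activity change below -50%, luminescence cut by over half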;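 also: luciferase reports HSF-1 transcriptional activity via heat shock element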
HSF-1 act = HSF-1 activators, primary screen, NIH3T3-HGL cells, MG132 stress, luminescence, single point; NIH3T3-HGL HSF-1 luciferase reporter, 8 h; 100% = twice DMSO control signal; activation, % at 9 µM; 300,000 compounds, 1.7% hits; AID 504408, 2011;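 active = mean replicate activation of at least 50% with a set share of replicates each reaching 50%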
Rh123 counter = fluorescence retest of MPTP screen hits in isolated mitochondria, single concentration; inhibition, % at 10 µM; shares compounds with MPTP block; membrane potential, Rhodamine 123 fluorescence; AID 624504, 2012; 5,000 compounds, 78% hits; in the data active = inhibition above about 22%
MPTP abs DR = mitochondrial permeability transition pore inhibitors, dose response, biochemical, absorbance, uHTS hits; shares compounds with MPTP block; isolated mitochondria swelling; IC50, µM; 780 compounds, 58% hits; in the data active = IC50 below about 20 µM
MPTP counter DR = fluorescent counter-screen in isolated mitochondria, dose response, counter-screen for MPTP inhibitor project, biochemical, fluorescence, uHTS hits. shares compounds with MPTP block. isolated mitochondria counterscreen, fluorescence read-out. IC50, µM. 780 compounds, 49% hits; in the data active = IC50 below about 80 µM
Each line names hits and unclear results; the compound was inactive in the other large screens (follow-up assays come after a bar, where shown). In the library only some 4.9% were active in any assay of this set; here they are far more common.

Cc1ccc(NC(=O)C2CCN(S(=O)(=O)c3ccc4c(c3)NC(=O)C(C)S4)CC2)cc1Cl (stereo unspecified)	MPTP block 96.3 | Rh123 counter 97.3
FC(F)Oc1ccc(NC(=S)NCc2ccccc2)cc1Cl	MPTP block 100 | Rh123 counter 82
O=C(COC(=O)CNC(=O)c1ccc(Cl)cc1)Nc1cccc(S(=O)(=O)N2CCCC2)c1	none
C=C(C)c1cccc(C(C)(C)NC(=O)Nc2ccc(C(C)=O)cc2)c1	MPTP block 82.3 | Rh123 counter 83.0
Cc1oc(C(C)(C)C)cc1C(=O)NCc1ccc2c(c1)OCO2	MPTP block 63 | Rh123 counter 28
Cc1cc(CN(C)C(=O)c2cc(COc3ccc4ncccc4c3)on2)on1	MPTP block 96.2 | Rh123 counter 72.5
O=C(CNC(=O)c1ccccc1F)OCCOc1cccc(Cl)c1	none (no result: HSP90 refold inh)
CSc1ncc(Cl)c(C(=O)C(C#N)c2nc3c(C)cc(C)cc3c(=O)[nH]2)n1 (stereo unspecified)	MPTP block 91 | Rh123 counter 73
CCCN(C(=O)COC(=O)c1[nH]c(C)c(C(=O)OC)c1C)c1c(N)n(Cc2ccccc2)c(=O)[nH]c1=O	MPTP block 60.2 (no result: HSP90 refold inh) | Rh123 counter inactive | MPTP abs DR inactive | MPTP counter DR inactive
CN(Cc1ccccc1)S(=O)(=O)c1nnc(NC(=O)c2ccc(F)cc2)s1	none
CCOC(=O)c1c(NC(=S)Nc2ccccc2)sc2c1CCN(CC)C2	none
Cc1ccc(CNCCC2=CCCCC2)cc1	MPTP block 64.7 | Rh123 counter inactive | MPTP abs DR 18.6 | MPTP counter DR 48.5
Cc1cccc(Nc2nc(NCc3ccco3)c3ccccc3n2)c1	MPTP block 91, dFosB act 38 | Rh123 counter 90
Cc1ccc(NS(=O)(=O)c2cccc(C(=O)NC3CCN(Cc4ccccc4)CC3)c2)cc1	none (no result: HSP90 refold inh, Platelet DG rel, HSF1 inh, HSF-1 act)
C[C@@H]1CN([C@H](C)CO)C(=O)CCCn2cc(nn2)CO[C@H]1CN(C)S(=O)(=O)c1ccc(F)cc1	none (no result: HSP90 refold inh, dFosB act, Platelet DG rel, HSF1 inh, HSF-1 act)
Cc1[nH]n(-c2ccc(F)cc2)c(=O)c1/C=N/c1sc2c(c1C#N)CCCC2	MPTP block 106 | Rh123 counter 25
CN(C)c1ccc(/C=C/c2ccc3c4ccccc4ccc3[n+]2-c2ccccc2)cc1	MPTP block 154, dFosB act 112 (no result: Platelet DG rel, HSF1 inh, HSF-1 act) | Rh123 counter 77
Cc1c(Cl)cccc1NC(=O)CCN1C(=O)C2CC=CCC2C1=O (stereo unspecified)	none
CCCN1CCN(CCCNC(=O)c2ccc3c(=O)n(CCc4ccccc4)c(=O)[nH]c3c2)CC1	MPTP block 70 | Rh123 counter inactive | MPTP abs DR inactive | MPTP counter DR inactive
O=C(/C=C/c1ccc(OC(F)F)cc1)Nc1cccc(S(=O)(=O)N2CCOCC2)c1	none
O=C(Nc1ccc([N+](=O)[O-])cc1)N1CCCCC1	MPTP block 94.2 | Rh123 counter 92.9
CC(C)n1ncc2c(C(=O)Nc3cccc(C#N)c3)cc(C3CC3)nc21	MPTP block 73.1 (no result: HSP90 refold inh, Platelet DG rel, HSF1 inh, HSF-1 act) | Rh123 counter 85.4
CC1CCN(S(=O)(=O)c2ccc(Oc3ccc([N+](=O)[O-])cc3)cc2)CC1	MPTP block 67 | Rh123 counter 71
COc1cccc(NC(=O)C(c2ccccc2)N2CCCCC2)c1 (stereo unspecified)	none
CCOC(=O)N1CCN(CCC(=O)c2ccc(Cl)cc2)CC1	MPTP block 103.1 | Rh123 counter inactive | MPTP abs DR inactive | MPTP counter DR inactive
O=C(NCc1ccc2c(c1)OCO2)C1CCN(S(=O)(=O)c2ccc(F)cc2)CC1	Platelet DG rel inconclusive
Cc1onc(-c2ccccc2)c1C(=O)NNC(=S)NC(=O)/C=C/c1ccccc1	MPTP block 93 | Rh123 counter inactive
Cc1ccc(NC(=O)C(=O)NCCCN2CCOCC2)c(C)c1	none
COc1cccc(C(C)(O)c2nc(/C=C/c3ccccc3)cs2)c1 (stereo unspecified)	none (no result: HSP90 refold inh, dFosB act, Platelet DG rel, HSF1 inh, HSF-1 act)
O=C(Cn1c(=O)n(Cc2ccccc2)c(=O)c2ccccc21)NCc1ccco1	none
Cc1ccc(NC(=O)c2cc(-c3ccc(F)cc3)on2)cc1C	none
CCCCSCc1nc2nc(Cl)c(Cl)nc2[nH]1	MPTP block 71.8 (no result: HSP90 refold inh, dFosB act, Platelet DG rel, HSF1 inh, HSF-1 act) | Rh123 counter 82.8
Cc1ccc(O)c(N=Cc2cc(Cc3ccccc3)cc([N+](=O)[O-])c2O)c1	MPTP block 64 | Rh123 counter 55
N=c1n(Cc2ccc(Cl)cc2)c2ccccc2n1CC(O)COc1ccccc1 (stereo unspecified)	MPTP block 78 | Rh123 counter 27
O=C(c1ccc(N2CCCCC2)c([N+](=O)[O-])c1)N(c1ccccn1)c1ccccn1	none
CCN(C[C@H]1N[C@@](Cc2ccccc2)(C(=O)OC)[C@H]2C(=O)N(Cc3ccccc3)C(=O)[C@@H]12)C(=O)Nc1ccc(C)cc1	none (no result: HSP90 refold inh, Platelet DG rel, HSF1 inh, HSF-1 act)
Cc1cc(/C=N/n2c(COc3ccccc3C)nc3ccccc3c2=O)c(O)c([N+](=O)[O-])c1	MPTP block 70.5 | Rh123 counter 39.2
O=C1c2cccnc2C(=O)N1Cc1ccc(S(=O)(=O)N2CCN(c3ccccc3)CC2)cc1	none
O=C(Nc1ccccc1)Nc1nc(-c2ccc(F)cc2)cs1	MPTP block 91.9 | Rh123 counter 86.0
COc1cc(CNCCO)cc(Cl)c1OCc1ccccc1Cl	MPTP block 80 | Rh123 counter inactive | MPTP abs DR 5.5 | MPTP counter DR inactive
COc1ccccc1/C=C/C(=O)NNC(=O)c1cccs1	none
O=C(Nc1ccc([N+](=O)[O-])cc1)N1CCCCCC1	MPTP block 61.8 | Rh123 counter 95.8
CCOC(=O)C1CCN(C(=O)Nc2cc(Cl)cc(Cl)c2)CC1	MPTP block 78 | Rh123 counter 92
CN(C)CCNS(=O)(=O)c1ccc(N2CCc3ccccc32)c([N+](=O)[O-])c1	MPTP block 88.0 | Rh123 counter inactive | MPTP abs DR 11.8 | MPTP counter DR 49
COc1ccc(/C=C/C(=O)Nc2ccccc2)cc1OC	none
Cc1ccc(-c2nc(NCc3ccco3)c3ccccc3n2)cc1	none
OCc1ccccc1-c1cnc2cccnn12	none (no result: HSP90 refold inh, dFosB act, Platelet DG rel, HSF1 inh, HSF-1 act)

High-throughput results deposited in PubChem by several laboratories.
